# High-throughput results: PubChem BioAssay, National Center for Advancing Translational Sciences (NCATS)
# Rows were chosen to be rich in hits. Some 5.4% of all compounds tested hit in one or more screens of this group.
# p53 reactivation – restores transcriptional activity of mutant p53 | AID 504706 | H1299 p53-A138V BP100-luciferase reporter, luminescence, 24 h | Potency, µM (highest dose often 92.2 µM), usual class: activators | 0.063% of 320,000 active; further: nearly all actives have a fitted effect of over 45% in size
#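 H1299 (p53-null), stable ts p53-A138V + BP100-Luc; 1000 cells/well, Opti-MEM/10% FBS; cpd 4 pt, 1:5; 24 h, 37 deg C, 5% CO2; detection reagent 10 min RT; luminescence.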
# Gal4-VP16 FLuc – counter-screen for ROR gamma inhibitors: Gal4-VP16 reporter; Drosophila S2 Gal4-VP16 UAS-luciferase, luminescence, 20 h; Potency, µM (titrated, usually from 53.6 µM), hits mostly inhibitors; 3.5% of 310,000 active;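 further: Gal4-VP16 expression switched on by copper sulfate through the metallothionein promoter; nearly all actives have a fitted effect of over 50% in size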
# RORg inh – inhibitors of mouse ROR gamma transcriptional activity | Potency, µM (highest dose often 53.6 µM), usual class: inhibitors | P51450 | 5.4% of 310,000 active | Drosophila S2 Gal4-RORgamma UAS-luciferase reporter, 20 h; further: nearly all actives have a fitted effect of over 60% in size
# Target sequence (P51450 whole entry, looked up, the tested form may be a part): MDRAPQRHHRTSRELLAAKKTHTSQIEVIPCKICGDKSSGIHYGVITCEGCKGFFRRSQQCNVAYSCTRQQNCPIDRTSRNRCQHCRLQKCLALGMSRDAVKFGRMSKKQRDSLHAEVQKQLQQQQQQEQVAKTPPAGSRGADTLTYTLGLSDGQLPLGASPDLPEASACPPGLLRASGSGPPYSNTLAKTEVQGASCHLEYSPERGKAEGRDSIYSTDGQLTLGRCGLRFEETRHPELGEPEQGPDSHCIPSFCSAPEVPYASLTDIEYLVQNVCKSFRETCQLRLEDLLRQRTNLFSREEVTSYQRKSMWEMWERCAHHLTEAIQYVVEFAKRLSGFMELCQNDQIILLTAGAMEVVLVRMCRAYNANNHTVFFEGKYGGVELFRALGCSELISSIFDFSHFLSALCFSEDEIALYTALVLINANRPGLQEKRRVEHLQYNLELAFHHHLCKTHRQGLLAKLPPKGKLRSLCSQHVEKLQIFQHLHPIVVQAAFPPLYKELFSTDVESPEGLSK
#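 Stable Schneider cell line, Gal4 DNA-binding domain fused to ROR gamma, UAS-luciferase. Cmpd 1 hr RT → CuSO4 700 uM final → 20 hr RT → luciferase reagent 10 min → luminescence.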
# Six1-Eya2 blk – inhibitors of human Six1/Eya2 interaction | activity change, % (test concentration not listed) | AlphaScreen GST-Six1/His-Eya2 binding, biochemical; stronger effect = lower value | 0.56% of 360,000 active | AID 651725 | Q15475+O00167; in the data active means activity change below about -65%; inconclusive means mostly about -30% to -63%
#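 AlphaScreen luminescence read after one hour at 37 °C in darkness. Pin-transferred compounds met GST-Six1 and His-Eya2 protein (5X stock 250 nM/500 nM) plus glutathione donor and Ni-chelate acceptor beads (5X, 50 ug/mL).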
# CtBP-E1A inh – CtBP/E1A binding inhibition. AlphaScreen GST-E1A/His-CtBP binding, 1536-well; stronger effect = lower value. activity change, % (no concentration beside the values). 0.49% of 340,000 active. AID 651724; in the data active means activity change below about -65%; inconclusive means mostly about -30% to -63%
#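 Homogeneous bead-based format: GST-tagged E1A captured on glutathione donor beads, His-tagged CtBP on nickel acceptor beads; compounds precede bead addition by 2 h at 37 °C.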
# A number is an active result; – = inactive; ? = inconclusive; · = no result shown; [ ] = dose if it differs, or a comment. Unless noted, the call rests on the fitted dose curve; in most records, active means well fitted curve in the direction sought with a large enough effect; inconclusive means small, poorly fitted or top-dose-only effect, or another doubt; inactive means no such curve, though single readings can be large; an effect the other way counts as inactive or inconclusive.
SMILES,p53 reactivation,Gal4-VP16 FLuc,RORg inh,Six1-Eya2 blk,CtBP-E1A inh
CC(C)=CC(=O)Nc1ccc2c(c1)OCO2,·,?,11µM,–,–
Cc1ccc(C)c(N(CC(=O)NC(C)C)C(=O)CCC(=O)Nc2ccccn2)c1,–,–,?,–,–
Clc1ccc(N=c2ssnc2Cl)cc1,–,11µM,?,–,–
CCCOc1ccc(N)cc1N,–,?,4.47µM,–,–
O=C(N/N=C/c1sc(N2CCCCC2)nc1-c1cccs1)C1CC1,–,?,7.1µM,–,–
CCCCCCCCCCCCCCCCC(C(=O)O)C(O)(CC(=O)O)C(=O)O (stereo not drawn),·,–,–,·,·
O=C(CCn1[nH]c(=O)c2ccccc2c1=O)OC1CCCCC1,–,22µM,?,–,–
Cc1c(Cl)cccc1NC(=S)NCCC(C)C,–,6.31µM,4.47µM,–,–
COc1ccc2c(c1)nc(N)n2Cc1ccccc1,–,?,?,–,–
Cc1cc(C)n(-c2nc(Nc3ccccc3)nc(-n3nc(C)cc3C)n2)n1,–,–,–,–,?
CC(C)C1=NN2C(=N)CC(=O)N=C2S1,–,–,–,–,–
Cc1ccc(/C=N/NC(=O)c2ccoc2C)s1,?,?,?,–,–
COc1ccc(O)c(/C=N/NC(=O)CCC(=O)Nc2ccc(F)cc2)c1,–,–,11µM,?,–
Cc1ccsc1/C=N/NC(=O)c1ccccn1,?,?,–[10 µM],–,–
Cc1ccc(S(=O)(=O)N[C@@H](CCc2ccccc2)CC(=O)C(C)(C)C)cc1,·,–[10 µM],–[10 µM],·,·
Cc1c(C(=O)N2CCOCC2)sc(NC(=O)CCl)c1C#N,–,?,12.6µM,–,–
CCCCC(=O)NC(c1ccc(N(C)C)cc1)c1ccc2cccnc2c1O (stereo not drawn),·,3.2µM,5µM,-70,-91
c1ccc(Nc2ccnc(Nc3ccccc3)n2)cc1,?,?,–,–,–
COc1cc(C(=O)Oc2c(CN3CCOCC3)cc(Cl)c3cccnc23)cc(OC)c1OC,–,2.5µM,4.5µM,-92,-92
N/C(=N\OC(=O)c1ccc(Cl)cc1Cl)c1cccnc1,–,?,–,–,·
COc1ccc(NC(=O)c2ccc3c(=O)n(Cc4ccco4)c(=S)[nH]c3c2)c(OC)c1,–,–,?,–,–
CCOc1ccc(N/C=C/C(=O)c2ccc(C)cc2)c([N+](=O)[O-])c1,?,?,2µM,–,–
COc1ccc(CC(=O)NNC(=S)Nc2ccccc2)cc1Br,–,?,13µM,–,–
CC(=O)OC(/C(O)=C(\C#N)c1nc2ccccc2[nH]1)c1ccccc1 (stereo not drawn),–,?,14µM,–,–
CCCCC(O)(CCCC)C(=O)NN(C(=O)c1cccnc1Cl)c1ccccc1,–,–,–,–,–
SMILES,p53 reactivation,Gal4-VP16 FLuc,RORg inh,Six1-Eya2 blk,CtBP-E1A inh
O=[N+]([O-])c1ccc2[nH]c(O)c(N=NC3CCS(=O)(=O)C3)c2c1 (stereo not drawn),–,–,–,–,–
CC(C)Oc1ccc(/C=N/NC(=O)C(CSCc2ccccc2)NC(=O)c2ccc([N+](=O)[O-])cc2)cc1 (stereo not drawn),–,–,?,–,–
O=C(NN=C1CCCCCCC1)c1ccc(F)cc1,–,–,?,–,–
O=C1NN(c2ccccc2)C(=O)C1=Cc1ccccc1O,·,·,·,–,–
COc1ccc(NC(=S)N(CCCN2CCCC2)Cc2cccs2)cc1,–,–,–,–,–
CC(=O)Nc1ccc(NC(=O)COc2cccc3ccccc23)cc1,·,·,·,–,–
O=C1C(Cl)=C(Nc2ccccc2)C(=O)c2ccccc21,–,13µM,13µM,–,–
O=C1C(C=Nc2ccccc2O)=C(O)c2ccccc21,?,7.1µM,4µM,–,?
CCc1nc2ccc(C(=O)N3CCN(C(=O)c4ccco4)CC3)cn2c1N(C=O)Cc1ccc(OC)cc1,·,·,·,–,–
Cc1ccc(NC2=C(NC(=O)c3ccccc3)C(=O)c3ccccc3C2=O)cc1Cl,?,?,?,-66,–
Fc1ccc(-c2c[nH]c(=S)n2Cc2ccccc2)cc1,–,1.4µM,0.63µM,–,–
CCOC(=O)C1=CCN(S(=O)(=O)c2cccc(Cl)c2)C1c1cccc(C)c1 (stereo not drawn),·,·,·,–,–
Cc1ccc(CNC(=O)C2(S(=O)(=O)c3ccccc3)CC=CC2)cc1,·,?,–,–,·
Cc1cc(-c2n[nH]c(=S)n2Cc2ccccc2)cs1,–,?,5.6µM,–,–
Cn1cc(/C=N\NC(=O)c2cccs2)c2ccccc21,–,?,8.91µM,–,–
COC1OC(CO)C(N=C(C)C)C1O (stereo not drawn),·,·,·,–,–
O=C(c1ccccc1)c1c[nH]c2ccccc12,–,–,?,–,–
